Compounds with a hit are over-represented: about 2.8% of the library has one in this group of screens.
PglD inh: PglD (C. jejuni) enzyme inhibition; inhibition, % at 12.5 µM; 360,000 compounds, 0.098% hits; purified PglD enzyme, DTNB colorimetric CoA detection; AID 602405; in the data active = inhibition above about 16%, passing the limit was not always enough; inconclusive = no clear call, values can overlap the other calls
CDK5 inh: CDK5/p35 (human) kinase inhibition; inhibition, % at 10 µM; Q00535+Q15078; 330,000 compounds, 0.01% hits; Recombinant CDK5/p35, ADP-Glo luminescence, 60 min;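 active = highest replicate inhibition of at least 50% and at least 75% of replicates reaching 50%; inconclusive = only one of the two criteria met; inactive = both criteria failed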;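 note: plate controls were DMSO neutral control for no effect and GW8510 at 10 µM for full effect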
FGF22 binding: shifts melting point of recombinant human FGF22. Q9HCT0. recombinant FGF22 thermal shift, SYPRO orange fluorescence; percent of sucrose octasulfate shift, DMSO zero. activity (Tm shift, normalised), % at 9.99 µM. 340,000 compounds, 1.5% hits. AID 651658;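 active = mean Tm shift, scaled 0 neutral to 100 positive control, at about 1.3% or above, every replicate too, limit read from the data; inconclusive = no clear call, values can overlap the other calls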
Target sequence (Q9HCT0 whole entry, looked up): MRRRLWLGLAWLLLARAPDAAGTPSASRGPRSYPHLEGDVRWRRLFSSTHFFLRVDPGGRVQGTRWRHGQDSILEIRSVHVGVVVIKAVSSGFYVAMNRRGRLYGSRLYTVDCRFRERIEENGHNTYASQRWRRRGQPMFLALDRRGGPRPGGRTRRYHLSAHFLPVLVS
dFosB activator: enhances mouse delta FosB homodimer DNA binding. 340,000 compounds, 0.99% hits. AID 493131. P13346. purified delta FosB, TAMRA-CDK5 oligo fluorescence polarization; percent of positive-control signal above neutral wells. activation, % at 25 µM;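 active = mean activation above about 17%, with every replicate also reaching it, limit read from the data, passing the limit was not always enough; inconclusive = only one of the two conditions met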
SIRT5 inh: sirtuin-5 (human) deacylase inhibition. Purified SirT5, succinyl-peptide AMC, trypsin-coupled fluorescence. inhibition, % at 15 µM. 330,000 compounds, 1.1% hits. AID 652115; in the data active = inhibition above about 15%; inconclusive = no clear call, values can overlap the other calls
Target sequence (Q9NXA8 whole entry, looked up): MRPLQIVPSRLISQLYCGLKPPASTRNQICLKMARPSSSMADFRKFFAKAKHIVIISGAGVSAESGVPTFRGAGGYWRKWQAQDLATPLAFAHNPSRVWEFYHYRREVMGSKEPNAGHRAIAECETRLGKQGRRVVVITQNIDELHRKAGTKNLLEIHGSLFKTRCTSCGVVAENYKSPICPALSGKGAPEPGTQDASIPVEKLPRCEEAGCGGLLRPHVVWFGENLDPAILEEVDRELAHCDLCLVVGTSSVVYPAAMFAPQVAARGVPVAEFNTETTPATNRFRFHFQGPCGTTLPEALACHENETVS
PvdQ acylase: P. aeruginosa PvdQ acylase inhibition. inhibition, % at 10 µM. purified PvdQ acylase, fluorescence plate reader. 340,000 compounds, 0.063% hits. AID 488965; in the data active = inhibition above about 30%, passing the limit was not always enough; inconclusive = no clear call, values can overlap the other calls;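 note: 0% = vehicle neutral wells and 100% = reference inhibitor wells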
PglD confirm: confirmation of Campylobacter jejuni PglD acetyltransferase inhibitors | shares compounds with PglD inh | Purified C. jejuni PglD, DTNB absorbance 412 nm | inhibition, % at 20 µM | 320 tested, under 10 active | AID 743156;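 active = mean inhibition across replicates of at least 20% with every single replicate also at 20% or more; inconclusive = mean inhibition at least 20% but some replicate falls below 20%; inactive = mean inhibition under 20% and not all replicates reach it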;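 note: initial rate of CoA release by acetyl transfer from AcCoA to the UDP-4-amino sugar; 0% = median of neutral control wells and 100% = median of positive control wells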
The depositor's hits bear a star; ? = inconclusive; · = not tested or not shown.

SMILES	PglD inh	CDK5 inh	FGF22 binding	dFosB activator	SIRT5 inh	PvdQ acylase	PglD confirm
Cc1ccc(N(CC(=O)NC(C)c2ccccc2)S(=O)(=O)c2c(C)noc2C)cc1 (configuration not stated)	27.2*	-5.7	-0.3	?	-2.2	-18.2	-5.2
Cc1cc(C)cc(C(=O)N2CC(=O)Nc3ccccc32)c1	·	-6.4	·	-4.2	·	-13.5	·
O=C(CN1CCOCC1)N[C@H]1CC[C@@H](CCn2cc(C3CCCC3)nn2)O[C@@H]1CO	·	·	·	·	0.5	·	·
Cc1ccc(S(=O)(=O)Nc2ccc3c(c2)C(=O)N([C@H](C)CO)C[C@@H](C)[C@H](CN(C)Cc2ccc(Cl)c(Cl)c2)OCCCC[C@@H](C)O3)cc1	·	·	-0.1	·	6.5	·	·
Cc1ccc(S(=O)(=O)N(C)C[C@H]2Oc3ccc(NS(=O)(=O)c4c(C)noc4C)cc3C(=O)N([C@H](C)CO)C[C@@H]2C)cc1	-1.6	·	-0.3	·	-4.4	·	·
O=S(=O)(NC1CCN(Cc2ccccc2)CC1)c1ccc(F)c(F)c1	22.1*	·	-0.2	·	·	·	2.6
NC(N)=NN=C1CCC(c2ccccc2)CC1 (configuration not stated)	25.2*	-5.2	0.5	1.5	-1.6	-17.5	2.9
CO[C@H]1CN(C)C(=O)c2cc(NC(=O)Nc3ccc(Cl)cc3)ccc2OC[C@H](C)N(C)C[C@@H]1C	0.5	·	·	·	-3.3	·	·
Cc1ccc(/C=C/c2nnc(-c3ccccc3)o2)cc1	0.7	-0.2	·	-5.7	·	10.7	·
CCOC(=O)C1CCCN(CCC(=O)Nc2ccc(Br)c(C)c2)C1 (configuration not stated)	71.4*	-1.8	0.0	-9.0	1.9	-5.8	0.1
O=C(CSc1nnc(-c2ccncc2)n1Cc1ccccc1)Nc1nccs1	48.1*	0.9	·	-3.6	·	-3.1	2.4
CCOc1cc(N2CCOCC2)c(OCC)cc1NC(=O)COC(=O)COc1ccc(C#N)cc1	33.3*	1.9	-0.3	-5.9	-0.8	-19.0	-2.3
COc1ccc(NC(=O)N(C)C[C@H]2Oc3ccc(NC(=O)C4CC4)cc3C(=O)N([C@H](C)CO)C[C@H]2C)cc1	-0.4	·	-0.3	·	-3.0	·	·
CO[C@H](CN(C)Cc1cc(F)ccc1F)[C@H](C)CN([C@H](C)CO)S(=O)(=O)c1ccc(Cl)cc1	-3.1	·	-0.2	·	-3.5	·	·
Cc1nc([N+](=O)[O-])c(Sc2nc3ccccc3n2C)n1Cc1ccccc1	29.9*	-2.4	-0.1	-2.8	·	-3.9	7.1
CNC[C@H]1OCCCC[C@H](C)Oc2ccc(NS(=O)(=O)c3ccc(OC)cc3)cc2C(=O)N([C@@H](C)CO)C[C@@H]1C	-0.4	·	·	·	8.4	·	·
Cc1cccc2cc(C3CC(c4ccco4)=NN3C(=O)CCC(=O)O)c(Cl)nc12 (configuration not stated)	23.4*	3.2	0.0	7.0	-3.1	3.1	-5.9
COc1cc(/C=N/NC(=O)CCn2nnc3ccccc32)ccc1O	·	0.7	0.3	-4.1	-0.8	-6.7	·
CCOc1ccccc1NC(=O)N1CCCC1C(=O)Nc1ccc(-n2cnnn2)c(C)c1 (configuration not stated)	25.3*	-0.5	·	-0.8	·	6.2	1.3
C/C(=N/OCO/N=C(/C)c1ccc(F)cc1)c1ccc(F)cc1	25.9*	2.5	0.0	-1.9	-1.9	-2.2	-0.3
C[C@@H]1CN([C@@H](C)CO)S(=O)(=O)c2ccc(-c3ccncc3)cc2O[C@H]1CN(C)Cc1ccc(Oc2ccccc2)cc1	4.1	·	-0.2	·	1.1	·	·
CCOc1ccc(N2CC(C(=O)NCCc3ccc(S(N)(=O)=O)cc3)CC2=O)cc1 (configuration not stated)	30.7*	1.1	-0.1	3.1	-0.3	-2.0	?
CN1C(=O)c2cc(NC(=O)C3CCCC3)ccc2OC[C@@H]2O[C@H](CC(=O)NCC(F)(F)F)CC[C@H]21	-2.7	·	-0.1	·	-0.9	·	·
CCN(CC)S(=O)(=O)c1ccc(NS(=O)(=O)c2cccc(C)c2)cc1	24.9*	-0.1	·	-7.2	·	2.0	-0.3
CC(=O)N1[C@H](CO)[C@H]2c3ccccc3N(C(=O)c3ccccc3)C[C@H]21	-0.6	·	0.2	·	-0.7	·	·
SMILES	PglD inh	CDK5 inh	FGF22 binding	dFosB activator	SIRT5 inh	PvdQ acylase	PglD confirm
C[C@H]1CN([C@@H](C)CO)C(=O)c2cccc(NC(=O)c3ccc(-c4nccs4)cc3)c2O[C@H]1CN(C)S(=O)(=O)c1cn(C)cn1	0.1	·	-0.4	·	2.2	·	·
CN1c2ccc(-c3cccc(C#N)c3)cc2[C@H]2[C@H](CCN2C(=O)NC2CCCC2)[C@@H]1CO	·	·	·	·	3.9	·	·
O=C(C[C@H]1CC[C@@H]2[C@H](COC[C@H](O)CN2S(=O)(=O)c2ccc(Cl)cc2)O1)N[C@H]1CCN(Cc2ccccc2)C1	-0.6	·	0.0	·	-1.2	·	·
O=C(NC1CCS(=O)(=O)C1)/C(=C/c1ccc(Cl)cc1)NC(=O)c1ccccc1 (configuration not stated)	75.9*	·	0.0	-5.1	2.7	-2.1	-4.8
Cc1ccc(C(=O)CCC(=O)OCC(=O)Nc2ccccc2SCC#N)cc1	·	-0.4	0.4	-2.6	-1.6	-15.8	·
O=[N+]([O-])c1ccc(O)c(C=Nc2cccc3ncccc23)c1	22.6*	-0.7	0.3	-22.6	-2.6	6.8	9.1
C/C(=N/NC(=O)c1cccs1)c1ccc(NC(=O)COc2ccc(Cl)cc2Cl)cc1	21.4*	0.0	·	?	·	-2.6	0.5
O=C(NCc1cccc(Cl)c1)c1ccc(-n2cncn2)c2ccoc12	22.0*	·	-0.1	·	-2.5	·	-2.8
Cc1noc(C)c1CSc1nc2sc3c(c2c(=O)n1C)CCCC3	4.1	0.7	·	1.9	·	-12.8	·
C/C=C/c1ccc([C@@H]2[C@@H](CN(C)C(=O)CC)N(C(=O)C3CC3)[C@H]2CO)cc1	0.3	·	-0.1	·	-0.6	·	·
CS(=O)(=O)N1[C@@H](C#N)[C@@H](c2ccccc2-c2ccccc2F)[C@@H]1CO	·	·	·	·	-0.2	·	·
COc1ccc(CCCNC(=O)C2(C)Cc3c(-c4ccc5c(c4)OCO5)ccnc3O2)cc1 (configuration not stated)	21.9*	·	0.3	·	-5.3	·	-0.1
Cn1ncc(C(=O)Nc2ccc(OC(F)(F)F)cc2)c1-n1cccc1	21.3*	-3.2	-0.1	-11.7	-0.1	-14.7	-4.7
CCCCN1C(=O)c2ccc(C(=O)Nc3ccc(C)c(S(=O)(=O)N(C)C)c3)cc2C1=O	24.9*	0.1	·	-2.2	·	0.6	-0.8
O=C(O)c1ccc(N/N=C/c2ccc(-c3ccccc3Cl)o2)cc1	-4.8	-0.5	0.1	1.5	2.7	4.2	·
CC(C)Oc1cc(F)ccc1-c1cc(C(=O)NCC2CCCCC2)[nH]n1	22.5*	·	0.1	·	·	·	11.6
O=C(O)c1cccnc1SC1CC(=O)N(Cc2ccccc2)C1=O (configuration not stated)	39.0*	-0.4	·	-6.8	·	-5.9	1.6
C/C=C/c1cnc2c(c1)C(=O)N([C@@H](C)CO)C[C@@H](C)[C@H](CN(C)C(=O)Cc1ccccn1)O2	-3.2	·	0.3	·	2.2	·	·
